SMILES strings stand for the structures. Values without a mark were called inactive. Results filed as inconclusive are left out. Calls of active or inactive are those of the source. Unless noted, calls follow the shape of the dose curve; as a rule, active = well fitted curve in the direction sought with a large enough effect in the repeat runs; inconclusive = weak or mixed curves; inactive = no such curve, though single readings can be large; an effect the other way counts as inactive or inconclusive.

Here are results for nine compounds from PubChem BioAssay (Tox21).

Assay [1] addresses Luciferin 4-monooxygenase (Photinus pyralis) (UniProt P08659). Briefly: qHTS assay to identify small molecule inhibitors of firefly luciferase (AID 1224835). Also: series mostly up to about 120 µM; nearly all actives have a fitted effect of over 25% in size. The gist of the method:
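Inhibition of purified Photinus luciferase is measured by luminescence. Substrate levels (D-luciferin, ATP) sit at their KM values. Each compound is tested in a concentration series.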
A general note: Quantitative high-throughput screening tests each substance at several concentrations.

Assay [2] in a line: qHTS assay to identify small molecule agonists of the constitutive androstane receptor (CAR) signaling pathway - cell viability counter screen (AID 1224836). Also: series mostly up to about 92 µM; nearly all actives have a fitted effect of over 45% in size. The essentials:
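Fluorescence from CellTiter-Fluor indicates live cells after 23 h exposure. The human hepatoma line expresses hCAR and a CYP2B6-2.2kb reporter. Incubation medium contains 0.75 uM PK11195 (final).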

The nature of assay [3]: qHTS assay to identify small molecule antagonists of the constitutive androstane receptor (CAR) signaling pathway - cell viability counter screen (AID 1224837). Also: series mostly up to about 92 µM; nearly all actives have a fitted effect of over 45% in size. The essentials: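 Cytotoxicity counter-screen: CellTiter-Fluor fluorescence after 23 h compound exposure (15-point qHTS) in double-stable HepG2-CYP2B6-hCAR cells, with 50 nM CITCO added.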
Assay [4] can be described thus: qHTS assay to identify small molecule antagonists of the estrogen related receptor signaling pathway with the pleiotropic PPARgamma coactivator (PGC) from Tox21 10K library - cell viability counter screen (AID 1224840; active = well fitted cell-killing curve with a large enough effect in the repeat runs, not every such curve was filed as active; also: nearly all actives have a fitted effect of over 40% in size). The gist of the method: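 Counter-screen for cytotoxicity: after 17.5 h compound exposure at 37 C, CellTiter-Fluor reagent added to PGC/ERR cells for 30 min and fluorescence read. Cells were seeded at 2,000 per well 6 h before dosing.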

For assay [5], the target named is Thyrotropin receptor (Homo sapiens) (UniProt P16473). Briefly: qHTS assay to identify small molecule agonists of the thyroid stimulating hormone receptor (TSHR) signaling pathway (AID 1224843; calls by dose curve; also: nearly all actives have a fitted effect of over 45% in size). The gist of the method: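 Agonist activity read as cAMP rise via d2/cryptate HTRF competition, 1 h room-temperature detection, in HEK293 cells expressing TSHR. Fifteen-point titrations, each run in triplicate, with a 30 min room-temperature incubation beforehand.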
Thyrotropin receptor (Homo sapiens), sequence (P16473 whole entry, looked up): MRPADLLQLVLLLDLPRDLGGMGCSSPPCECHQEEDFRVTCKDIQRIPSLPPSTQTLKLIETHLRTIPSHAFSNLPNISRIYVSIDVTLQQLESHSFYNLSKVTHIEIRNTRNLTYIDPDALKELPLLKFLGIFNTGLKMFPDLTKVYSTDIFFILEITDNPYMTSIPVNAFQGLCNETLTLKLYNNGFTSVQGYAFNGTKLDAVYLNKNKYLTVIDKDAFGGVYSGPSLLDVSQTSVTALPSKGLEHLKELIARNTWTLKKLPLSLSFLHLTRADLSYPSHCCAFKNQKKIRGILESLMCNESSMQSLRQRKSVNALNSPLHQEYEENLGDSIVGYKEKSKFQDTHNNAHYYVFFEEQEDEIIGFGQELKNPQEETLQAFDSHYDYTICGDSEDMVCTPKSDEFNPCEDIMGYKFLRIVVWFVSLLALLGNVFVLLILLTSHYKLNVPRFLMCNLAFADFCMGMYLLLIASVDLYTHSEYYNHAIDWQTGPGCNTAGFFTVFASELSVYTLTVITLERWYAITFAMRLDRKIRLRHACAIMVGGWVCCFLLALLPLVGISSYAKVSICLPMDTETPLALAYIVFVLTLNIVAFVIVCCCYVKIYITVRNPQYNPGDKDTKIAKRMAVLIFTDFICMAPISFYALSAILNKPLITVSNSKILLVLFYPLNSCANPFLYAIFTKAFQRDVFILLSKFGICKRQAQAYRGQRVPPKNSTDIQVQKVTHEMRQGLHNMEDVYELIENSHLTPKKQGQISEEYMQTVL

A short description of assay [6]: qHTS assay to identify small molecule agonists of the hypoxia (HIF-1) signaling pathway - cell viability counter screen (AID 1224844; calls by dose curve; also: nearly all actives have a fitted effect of over 50% in size). The essentials: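 Cytotoxicity measured by CellTiter-Glo ATP luminescence in the wells also read for beta-lactamase signal. Cells were HRE-bla ME-180 (2,000/well, 0.5% dialyzed FBS), exposed to compounds for 17 h at 37C.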
Assay [7] is described as follows: qHTS assay to identify small molecule agonists of H2AX (AID 1224845; active = well fitted activation curve with a large enough effect in the signal ratio in the repeat runs, not every such curve was filed as active; the % refers to the signal ratio). The essentials:
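Phospho-H2AX Ser139 measured by HTRF (ex 320 nm; em 665 and 620 nm) after 24 hr antibody incubation. Compounds, 15 concentrations, 0.76% DMSO, were applied to CHO-K1 cells for 3hr at 37C before lysis.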

Assay [8] in a line: qHTS assay to identify small molecule agonists of H2AX - cell viability counter screen (AID 1224847; calls by dose curve; also: top concentration of the series differs between compounds; nearly all actives have a fitted effect of over 30% in size). The essentials: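 Viability of CHO-K1 (wild type) cells after 3 hr compound exposure was measured by CellTiter-Glo luminescence.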
Assay [9] is described as follows: qHTS RealTime-Glo MT Cell Viability Assay in HepG2 cells - 24 hour (AID 1224867). Also: nearly all actives have a fitted effect of over 50% in size. The essentials: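 qHTS, HepG2, 600 cells/well, RealTime-Glo (NanoLuc + prosubstrate) added with cells; 5 h preincubation; DMSO compound addition; 37 C; luminescence at 0/8/16/24/32/40 h.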
Assay [10] is described as follows: qHTS RealTime-Glo MT Cell Viability Assay in HEK293 cells - 32 hour (AID 1224868). Also: top concentration of the series differs between compounds; nearly all actives have a fitted effect of over 50% in size. The essentials: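 Assay medium contained NanoLuc luciferase plus cell-permeant prosubstrate, added with HEK293 cells at 600 cells/well. After 5 h at 37 C/5% CO2 compounds were added; plates stayed at 37 C for 40 h with serial luminescence reads.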
Assay [11] can be described thus: A CellTox Green Cytotoxicity Assay to monitor cytotoxicity in HEK293 cells - 0 hour (AID 1224869). Also: nearly all actives have a fitted effect of over 50% in size. The gist of the method: (§1)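 Fluorescence from a DNA-binding dye excluded by viable cells was measured repeatedly in the same HEK293 wells (600 cells/well) during continuous compound exposure at 37 C. Each assay gives one read point: 0, 8, 16, 24, 32 or 40 h.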
Assay [12] can be described thus: qHTS RealTime-Glo MT Cell Viability Assay in HepG2 cells - 40 hour (AID 1224870). Also: nearly all actives have a fitted effect of over 50% in size. Also: potency is read from the fitted curve at half-maximal effect. The gist of the method: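 Real-time viability: cells seeded at 600 per well together with NanoLuc and cell-permeant prosubstrate, compounds added after 5 h incubation. Luminescence tracked at 0, 8, 16, 24, 32 and 40 h of exposure.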
Assay [13] is described as follows: A CellTox Green Cytotoxicity Assay to monitor cytotoxicity in HEK293 cells - 40 hour (AID 1224871). Also: nearly all actives have a fitted effect of over 45% in size. The essentials: as §1
Assay [14] in a line: qHTS assay to identify small molecule antagonists of the estrogen related receptor signaling pathway with the pleiotropic PPARgamma coactivator (PGC) from Tox21 10K library (AID 1224841; call rule not given here). The gist of the method:
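Luminescence (One-Glo, 30 min at room temperature) after 18 h compound treatment at 37 C of PGC/ERR reporter cells plated at 2,000 cells/well and settled 6 h beforehand.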

Assay [15] in a line: qHTS assay to identify small molecule agonists of the estrogen related receptor signaling pathway with the pleiotropic PPARgamma coactivator (PGC) from Tox21 10K library (AID 1224842). Also: nearly all actives have a fitted effect of over 15% in size. The essentials: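 Luminescence from One-Glo (30 min, room temperature) measured after PGC/ERR cells had 18 h at 37 C with pinned compound (23 nL in DMSO). Cells had been seeded at 2,000 per well and pre-incubated 6 h.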

Assay [16] is described as follows: qHTS assay to identify small molecule agonists of the hypoxia (HIF-1) signaling pathway (AID 1224846; active = well fitted activation curve with a large enough effect in the signal ratio in the repeat runs, not every such curve was filed as active; the % refers to the signal ratio). The gist of the method:
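Compounds added to ME-180 cells carrying hypoxia-response-element beta-lactamase reporter (0.5% dialyzed FBS, 5 h preplating), 17 h at 37C; agonist activity detected by CCF4-AM B/G FRET read-out.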

Assay [17] in a line: qHTS assay to identify small molecule antagonists of the estrogen related receptor (ERR) signaling pathway from Tox21 library (AID 1224848). Also: nearly all actives have a fitted effect of over 50% in size. The essentials:
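Luciferase luminescence (ONE-Glo, 30 min room temperature) was the read-out. Cells of the NTP-supplied ERR line, 2,000 per well, were given 6 h at 37 C before compound addition in DMSO and 18 h exposure at 37 C.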

A short description of assay [18]: qHTS assay to identify small molecule agonists of the estrogen related receptor (ERR) signaling pathway from Tox21 library (AID 1224849; calls by dose curve; also: nearly all actives have a fitted effect of over 15% in size). The gist of the method:
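Luminescent agonist read-out (One-Glo, 30-minute room-temperature incubation) following 18-hour compound treatment at 37 C of the ERR cell line, which had been plated 6 hours before dosing.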

The target of assay [19] is Nuclear receptor subfamily 1 group I member 3 (Homo sapiens) (UniProt Q14994). The assay is described as follows: qHTS assay to identify small molecule antagonists of the constitutive androstane receptor (CAR) signaling pathway (AID 1224838).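 Also: HepG2 cells stably expressing hCAR with CYP2B6 luciferase reporter stimulated by CITCO; nearly all actives have a fitted effect of over 40% in size.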 The essentials: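 Antagonism measured as luciferase signal (ONE-Glo, 30 min, room temperature) in CAR-stimulated cells: HepG2-CYP2B6-hCAR double-stable line exposed 24 hr at 37 C to compound in a 15-point series plus 50 nM CITCO.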
Nuclear receptor subfamily 1 group I member 3 (Homo sapiens), sequence (Q14994 whole entry, looked up): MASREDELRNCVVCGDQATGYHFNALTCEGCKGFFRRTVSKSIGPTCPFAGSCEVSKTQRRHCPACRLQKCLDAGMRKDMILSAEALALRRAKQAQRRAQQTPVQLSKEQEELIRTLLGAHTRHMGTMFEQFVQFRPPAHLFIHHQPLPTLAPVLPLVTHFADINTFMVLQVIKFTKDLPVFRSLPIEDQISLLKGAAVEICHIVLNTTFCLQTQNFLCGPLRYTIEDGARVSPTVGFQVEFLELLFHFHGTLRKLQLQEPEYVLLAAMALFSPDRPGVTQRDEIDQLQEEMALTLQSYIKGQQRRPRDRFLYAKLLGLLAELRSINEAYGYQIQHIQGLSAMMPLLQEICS

Assay [20] has the same target. Briefly: qHTS assay to identify small molecule agonists of the constitutive androstane receptor (CAR) signaling pathway (AID 1224839).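 Also: HepG2 cells stably carrying human CAR and a CYP2B6 luciferase reporter; series mostly up to about 92 µM; nearly all actives have a fitted effect of over 15% in size.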 The gist of the method: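 Stable hCAR/CYP2B6-2.2kb HepG2 line in DMEM with 10% FBS; compounds (15 concentrations) and 0.75 uM PK11195 final, 24 h at 37 C/5% CO2, then ONE-Glo luminescence after 30 min.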

Luciferin 4-monooxygenase (Photinus pyralis), sequence (P08659 whole entry, looked up): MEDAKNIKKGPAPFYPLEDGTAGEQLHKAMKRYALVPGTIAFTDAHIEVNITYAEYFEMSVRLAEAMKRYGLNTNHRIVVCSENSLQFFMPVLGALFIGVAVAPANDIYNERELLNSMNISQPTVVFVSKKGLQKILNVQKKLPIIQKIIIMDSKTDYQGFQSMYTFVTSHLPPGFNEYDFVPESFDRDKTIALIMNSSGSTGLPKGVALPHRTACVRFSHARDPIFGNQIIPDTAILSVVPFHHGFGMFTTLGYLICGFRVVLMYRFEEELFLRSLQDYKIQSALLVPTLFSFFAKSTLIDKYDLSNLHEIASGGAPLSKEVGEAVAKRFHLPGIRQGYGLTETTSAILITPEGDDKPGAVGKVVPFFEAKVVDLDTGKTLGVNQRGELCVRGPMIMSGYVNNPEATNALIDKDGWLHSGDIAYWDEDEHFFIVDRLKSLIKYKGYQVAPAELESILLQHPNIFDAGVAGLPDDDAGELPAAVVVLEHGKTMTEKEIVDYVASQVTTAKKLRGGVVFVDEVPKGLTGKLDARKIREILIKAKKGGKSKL

On to `CC(C)NNC(=O)c1ccncc1`, for which the Potency entry in assay [1], in assay [5], in [6], in [7], in assay [10] and in assay [12] was “inactive” each time. The Potency result in assay [13] is “inactive”. The compound was called inactive in assay [2], in assay [3], in [4], in [8], in assay [9] and in assay [11].

On to `CCOC(=O)c1ccccc1`, for which the Potency result in assay [1], in assay [14], in [15], in assay [7], in assay [17] and in [10] was “inactive” throughout. Besides, the Potency result in assay [12] and in assay [13] was “inactive” throughout. The call in assay [2], in assay [3], in [16], in [8], in assay [18] and in [9] was inactive. Moreover, the outcome in assay [11] was inactive.

Regarding `CCCn1cc[n+](C)c1C`, the Potency result in assay [1], in [7], in [10] and in [13] was “inactive” in each case. For the same compound, the compound was called inactive in assay [2], in assay [3], in assay [4], in [16], in assay [8] and in assay [11]. Further, the Potency in assay [12] is 45 µM (active).

In the case of `[Ca+2]`, the Potency result in assay [1], in assay [5], in [6], in assay [7], in assay [10] and in [12] was “inactive” throughout. Further, in assay [13], the Potency result is “inactive”. The compound was classed as inactive in [2], in assay [3], in assay [16], in [8], in assay [9] and in [11].

On to `NCCCC(N)(C(=O)O)C(F)F` (stereo not drawn), for which the Potency result in [1], in [5], in assay [6], in assay [7], in assay [10] and in [12] was “inactive” throughout. Further, the Potency result in [13] is “inactive”. In addition, the call in assay [2], in assay [3], in assay [4], in [9] and in [11] was inactive.

Turning to `CCCCCCCCCCCCCCC(=O)O`, the result in [2], in assay [3], in assay [4], in assay [16], in assay [8] and in assay [9] was inactive. The compound was classed as inactive in assay [11]. Further, the Potency result in [19], in assay [20], in assay [5], in assay [7], in assay [10] and in assay [12] was “inactive” in each case. Moreover, the Potency entry in assay [13] was “inactive”.

Regarding `CO[C@@]1(NC(=O)C(C(=O)O)c2ccc(O)cc2)C(=O)N2C(C(=O)O)=C(CSc3nnnn3C)CO[C@@H]21` (stereo partly drawn), the compound was called inactive in assay [2], in assay [3], in assay [4], in assay [8], in assay [18] and in [9]. Besides, the compound was called inactive in [11]. The Potency entry in assay [20], in assay [14], in assay [15], in assay [5], in [6] and in [7] was “inactive” each time. The Potency entry in assay [17], in [10], in assay [12] and in [13] was “inactive” throughout.

As for `C[N+]1(C)[C@@H]2CC(OC(=O)[C@H](CO)c3ccccc3)C[C@H]1[C@@H]1O[C@@H]12` (stereo partly drawn), the Potency result in [1], in assay [5], in assay [7] and in assay [13] was “inactive” throughout. Moreover, the call in assay [2], in assay [3] and in assay [8] was inactive.

Regarding `O=C1CCCCCCCCCCCCCCO1`, the Potency result in [1], in assay [6], in assay [10], in assay [12] and in assay [13] was “inactive” throughout. Besides, the call in assay [2], in [3], in assay [16], in [8], in assay [9] and in assay [11] was inactive.
